Shown are actives, neighbours in structure and some others; about 3.6% of the full set was active somewhere.
Wnt act: activators of Wnt/beta-catenin signaling | Wnt/beta-catenin reporter cell assay, activator, plate reader | activation, % at 9.35 µM | 1.2% of 300,000 active | AID 743398; in the data active = activation above about 30%, passing the limit was not always enough; inconclusive = no clear call, values can overlap the other calls;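 also: 0% = neutral control wells and 100% = positive control wells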
A3A deaminase: inhibitors of human APOBEC3A DNA deaminase | P31941 | recombinant A3A, FAM/TAMRA ssDNA deamination fluorescence | inhibition, % at 20 µM | 0.41% of 330,000 active;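 active = at least 40% inhibition at 20 µM here, with at most 30% in a related deaminase screen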;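 also: plate controls were A3A with DMSO for no effect and wells lacking A3A enzyme for full effect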
esBAF inh: SWI/SNF esBAF complex inhibition; reporter increase, % at 12.5 µM; 2% of 350,000 active; mouse ES cells, Bmi1-luciferase knock-in reporter, 24 h; 100% = twice the neutral-well signal; in the data active = activation above about 40%; inconclusive = no clear call, values can overlap the other calls;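 also: 0% = median of the plate's neutral control wells and 100% = double that signal; a rise in the Bmi1 reporter signal indicates esBAF inhibition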
MITF TRPM1 HTS: activators of MITF-driven TRPM1 promoter activity in SK-MEL-5 cells; SK-MEL-5 TRPM1-promoter luciferase, 24 h; % of positive control, neutral wells = 0; activation, % at 12.5 µM; 0.75% of 300,000 active; AID 588334;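 active = mean activation of at least 80% with every replicate also reaching 80%; inconclusive = mean reaches 80% but some replicate falls short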;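 also: 0% = neutral control wells and 100% = parthenolide positive control wells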
PHOSPHO1 block: PHOSPHO1 (human) inhibition; recombinant PHOSPHO1, absorbance phosphatase assay; inhibition, % at 13.3 µM; 1.1% of 290,000 active; AID 1565; in the data active = inhibition above about 60%
Target sequence (Q8TCT1 whole entry, looked up): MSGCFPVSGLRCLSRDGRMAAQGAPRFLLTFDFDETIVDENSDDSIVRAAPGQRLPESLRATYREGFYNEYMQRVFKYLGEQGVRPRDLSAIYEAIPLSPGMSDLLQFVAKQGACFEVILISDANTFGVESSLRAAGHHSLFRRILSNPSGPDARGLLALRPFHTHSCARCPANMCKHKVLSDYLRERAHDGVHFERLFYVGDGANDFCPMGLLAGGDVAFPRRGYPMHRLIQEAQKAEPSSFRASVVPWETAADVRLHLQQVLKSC
APOBEC3G inh: inhibitors of human APOBEC3G DNA deaminase; recombinant A3G, ssDNA deamination FAM/TAMRA fluorescence; 0.28% of 330,000 active; inhibition, % at 20 µM; Q9HC16;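 active = inhibition of at least 40% at 20 µM, with no more than 30% in the related APOBEC3A deaminase screen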;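 also: plate controls were DMSO wells with A3G for no effect and wells lacking A3G enzyme for full effect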
Target sequence (Q9HC16 whole entry, looked up): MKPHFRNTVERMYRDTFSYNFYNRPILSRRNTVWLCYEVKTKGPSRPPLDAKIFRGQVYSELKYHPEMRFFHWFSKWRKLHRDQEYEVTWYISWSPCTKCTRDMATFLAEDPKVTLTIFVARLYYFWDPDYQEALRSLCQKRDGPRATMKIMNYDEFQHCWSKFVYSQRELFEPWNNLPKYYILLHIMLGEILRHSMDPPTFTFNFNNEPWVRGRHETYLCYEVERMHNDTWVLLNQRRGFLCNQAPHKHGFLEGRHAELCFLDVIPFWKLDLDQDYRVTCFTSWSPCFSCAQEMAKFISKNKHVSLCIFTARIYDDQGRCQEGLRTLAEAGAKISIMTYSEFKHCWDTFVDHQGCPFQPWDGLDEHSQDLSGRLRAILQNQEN
* = called active by the depositor; ? = inconclusive; . = no result given; ! = not active in a repeat.

SMILES	Wnt act	A3A deaminase	esBAF inh	MITF TRPM1 HTS	PHOSPHO1 block	APOBEC3G inh
COc1cc2ccccc2cc1C(=O)Nc1cc(C)ccn1	25.9	-2.2	55.4*	30.5	14.5	-6.0
c1ccc(-c2cc(N3CCCCC3)ncn2)cc1	-1.0	2.4	44.4*	85.7*	15.6	-0.7
CSCC(=O)N1CCc2ccc(NC(=O)c3ccccc3Cl)cc2C1	15.3	5.3	66.2*	46.7	19.3	-5.7
O=C(Nc1ccc(Cl)cc1)Nc1cccc2nsnc12	?	0.3	91.3*	24.7	19.9	-8.1
CC(=O)Nc1cccc(OCCCNC(=O)c2ccc(C(C)(C)C)cc2)c1	30.9*	-0.2	-2.4	.	-10.4	-5.3
Cc1ccc2nc(SCC(=O)c3ccccc3)nc(=O)n2c1	11.7	-8.9	67.9*	70.5	.	16.3
COc1ccccc1/C=N/Nc1nccnc1Cl	12.5	3.3	41.7*	58.4	-2.7	4.6
COc1ccc(S(=O)(=O)Nc2ccc3c(c2)C(=O)N([C@H](C)CO)C[C@H](C)[C@@H](CN(C)C(=O)C2CCCCC2)OCCCC[C@H](C)O3)cc1	.	.	19.2	.	.	.
O=C(NCCc1ccccc1Cl)C1CCC(=O)N(Cc2cccc(C(F)(F)F)c2)C1 (stereo not given)	0.8	-1.7	2.1	-12.9	37.6	-4.1
Cc1ccc(SCc2cn3ccccc3n2)cc1	32.6*	1.6	38.5	96.4*	15.9	-8.0
Cc1ccc(-c2n[nH]c(=S)n2/N=C/C=C\c2ccccc2[N+](=O)[O-])cc1	.	-3.8	.	-1.1	92.4*	8.9
Cc1cc2nc(-c3ccc[nH]c3=O)n(Cc3cccc(F)c3)c2cc1C	3.9	-4.2	7.7	-2.3	-7.0	-4.7
COC(=O)C(=CC(=CN(C)C)C=C(C(=O)OC)C(=O)OC)C(=O)OC	38.2*	5.4	-6.2	8.2	24.0	0.2
COc1ccc(NC(=O)C2Cc3ccccc3O/C2=N\O)cc1 (stereo not given)	9.8	.	31.3	86.1*	28.6	.
Cc1ccc(C(=O)NCCCc2ccccc2)s1	52.6*	0.3	.	87.4*	3.2	-3.4
Cc1ccsc1/C=C/C1=Cc2c(sc(NC(=O)CSc3n[nH]c(N)n3)c2C#N)C(C)(C)C1	2.4	25.2	1.3	2.9	80.4*	14.0
Oc1c(C(c2cccs2)N2CCN(c3ccccc3)CC2)ccc2cccnc12 (stereo not given)	.	9.1	.	.	69.1*	25.0
Cc1ccc2nc(-c3ccc(N)cc3)sc2c1	16.3	1.5	.	.	20.3	-3.2
C[C@H]1CN([C@@H](C)CO)S(=O)(=O)c2ccc(C#CC3CC3)cc2O[C@H]1CN(C)C(=O)C1CCC1	.	.	3.5	.	.	.
O=C(N[C@H]1CC[C@@H](CCn2cc(C3(O)CCCC3)nn2)O[C@@H]1CO)C1CCC1	.	.	2.0	.	.	.
O=C1c2ccccc2C(=O)N1CCCc1c[nH]c2ccccc12	.	-2.1	.	44.2	-14.5	-5.9
Cc1ccc(N2C(=O)[C@@H]3Cc4ccccc4CN3C2=O)cc1	14.1	-4.5	55.2*	41.7	-17.9	-6.4
O=[N+]([O-])c1cccc(-c2nnc(-c3ccccc3)o2)c1	45.8*	2.5	.	50.9	36.7	-3.9
Cc1ccc2c(c1)COc1c3ccc(C(=O)O)cc3nn1-2	-1.3	10.9	1.8	-68.5	-75.0	-1.3
COC(=O)c1ccccc1OCCOc1ccccc1C(=O)OC	-0.8	-1.1	-6.6	-12.4	40.7	-1.2
SMILES	Wnt act	A3A deaminase	esBAF inh	MITF TRPM1 HTS	PHOSPHO1 block	APOBEC3G inh
COc1ccc(CNC(=O)C(=O)c2cn(CC(=O)N3CCCC3)c3ccccc23)cc1	1.7	-0.3	25.7	13.4	24.0	-7.8
C[C@@H]1CN([C@H](C)CO)C(=O)c2cc(-c3ccc(F)cc3)cnc2O[C@@H]1CN(C)C(=O)CN(C)C	.	.	3.1	.	.	.
O=C(CC(=O)c1ccccc1)Nc1ccc(Cl)cc1	14.1	0.3	?	111.2*	30.8	-6.0
CCOC(=O)c1c(NC(=O)CN(C)C)sc(C(=O)N(CC)CC)c1C	-0.4	-3.4	-4.9	3.7	33.0	-3.7
CN1CCN(C(=O)C[C@H]2CC[C@@H]3[C@H](COC[C@@H](O)CN3CC3CC3)O2)CC1	.	.	-4.8	.	.	.
COc1ccccc1C#Cc1ccc2c(c1)[C@H]1[C@H](CCN1S(=O)(=O)c1ccccc1)[C@H](CO)N2	.	.	26.8	.	.	.
COc1ccc(/C=N/Nc2ccccn2)c(OC)c1OC	8.4	0.0	.	33.2	19.2	-2.1
O=C(C[C@H]1C[C@@H]2c3cc(NC(=O)NC4CCCC4)ccc3O[C@@H]2[C@@H](CO)O1)NCc1ccc(-c2ccccc2)cc1	.	.	4.5	.	.	.
CC=Cc1ccc2n(c1=O)C[C@H]1[C@H](CO)[C@@H](C(=O)NCCCN(C)C)[C@@H]2N1C(=O)c1ccccc1F (mixture of isomers)	.	.	1.0	.	.	.
C[C@H](CO)N1C[C@H](C)[C@H](CN(C)C)Oc2ncc(-c3cc4ccccc4o3)cc2C1=O	.	.	2.9	.	.	.
O=C(NCCc1cccc(Cl)c1)c1ccc2c(c1)OCO2	44.7*	-0.3	.	27.4	.	-3.9
CCNC(=O)C[C@@H]1CC[C@H]2[C@@H](COC[C@@H](O)CN2S(=O)(=O)c2ccc(Oc3ccccc3)cc2)O1	.	.	2.2	.	.	.
Cc1[nH]c2ccccc2c1C(=O)C(=O)Nc1ccc2c(c1)OCO2	11.2	-2.2	52.1*	68.8	-14.3	-3.9
COc1ccc(OCCSc2nc(N)cc(N)n2)cc1	1.9	1.7	67.1*	95.1*	7.1	-0.7
CO[C@H]1CN(C)C(=O)c2cc(NS(=O)(=O)c3ccc(C)cc3)ccc2OC[C@@H](C)NC[C@@H]1C	.	.	-1.2	.	.	.
O=C1CC(Sc2nnc(-c3ccccc3O)o2)C(=O)N1c1ccccc1 (stereo not given)	-0.9	-3.2	-6.5	-6.5	95.3*	-2.1
O=C(Nc1nnc(SCc2ccc(Cl)cc2)s1)C1CC(=O)N(Cc2ccccc2)C1 (stereo not given)	34.0*	-2.5	-13.6	3.8	-15.9	-5.6
COc1ccc(NC(=O)Nc2ccc3c(c2)CC(=O)N([C@H](C)CO)C[C@@H](C)[C@H](CN(C)Cc2ccc(-c4ccccc4)cc2)O3)cc1	.	.	1.9	.	.	.
CCN(CC)C(=O)CSC1=C(C#N)C(c2cccs2)C=C(C)N1 (stereo not given)	2.2	-3.3	1.5	.	94.5*	-1.6
CCCc1ccc2oc(C(=O)N(C)Cc3ccn[nH]3)c(C)c2c1	6.7	-3.7	74.9*	43.7	34.4	-4.5
CC1CC(C)CN(C(=O)CNC(=O)c2sc3ccccc3c2Cl)C1 (stereo not given)	11.8	-4.4	23.0	64.4	.	-6.5
CC(=O)Nc1sc2c(c1-c1nc3ccccc3s1)CN(C(C)C)CC2	58.2*	-119.0	-81.7	-61.6	.	-183.3
COc1ccc(-c2noc(-c3ccccc3Cl)n2)cc1OC	-0.4	-3.0	?	85.7*	-41.4	-4.0
CC(C)OC(=O)Cc1nc2sc(-c3ccccc3)cc2c(=O)[nH]1	12.0	-5.2	49.1*	.	-10.9	-7.5
COc1cc(NC(=O)c2ccc(N)nc2)cc(C(=O)Nc2cccc(C(F)(F)F)c2)c1	-1.6	0.5	45.2*!	34.6	44.1	-4.0
COc1ccc(/C(C)=N/N2CCCCC2)c(O)c1	1.2	3.1	54.1	?	26.5	0.2

Source: PubChem BioAssay (several laboratories)
